This is an account of results in PubChem BioAssay (EPA / NIEHS).

Read-out in experiment [1]: Transforming Growth Factor (TGFB1), TGFB1 (gene 7040)
Description: LTEA_HepaRG_TGFB1: Life Technologies and Expression Analysis (LTEA) Assay for Transforming Growth Factor (TGFB1) Transporter using HepaRG (AID 2283533; active = hit-call score of the fitted dose curve at least 0.9, where 1 is the maximum; inactive = score below 0.9). Particulars: mRNA level, 48 h; actives raise or lower the signal. Summed up: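 Differentiated human HepaRG cells in serum-free induction medium were exposed in duplicate for 48 h to eight concentrations (top 100 uM, half-log steps, 0.5% DMSO). TGFB1 mRNA was quantified by qRT-PCR, normalized to ACTB, GAPDH, POLR2A, and fitted bidirectionally against DMSO.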

Read-out in experiment [2]: TIMP1, TIMP1 (gene 7076)
Description: LTEA_HepaRG_TIMP1: Life Technologies and Expression Analysis (LTEA) Assay for TIMP1 using HepaRG (AID 2283534; active = hit-call score of the fitted dose curve at least 0.9, where 1 is the maximum; inactive = score below 0.9;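 as to outcome: TaqMan qRT-PCR signal normalized to ACTB GAPDH and POLR2A housekeeping genes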). Particulars: mRNA level, 48 h; actives raise or lower the signal. The essentials:
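Differentiated human HepaRG cells in serum-free induction medium were exposed 48 h to chemicals (8 half-log concentrations, top 100 uM, 0.5% DMSO). TIMP1 mRNA was quantified by TaqMan qRT-PCR, normalized to ACTB/GAPDH/POLR2A; bidirectional fit versus DMSO.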

Read-out in experiment [3]: Tumor necrosis factor receptor 1 (TNFRSF1A), TNFRSF1A (gene 7132)
Description: LTEA_HepaRG_TNFRSF1A: Life Technologies and Expression Analysis (LTEA) Assay for Tumor necrosis factor receptor 1 (TNFRSF1A) using HepaRG (AID 2283535; active = hit-call score of the fitted dose curve at least 0.9, where 1 is the maximum; inactive = score below 0.9). Conditions: mRNA level, 48 h; actives raise or lower the signal. The essentials:
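Differentiated human HepaRG cells were exposed in duplicate for 48 h in serum-free induction medium to eight concentrations (top 100 uM, half-log steps, 0.5% DMSO). TNFRSF1A mRNA was quantified by qRT-PCR, normalized to ACTB, GAPDH and POLR2A, then fitted bidirectionally against DMSO.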

Read-out in experiment [4]: Thyroid Hormone Responsive (THRSP), THRSP (gene 7069)
Description: LTEA_HepaRG_THRSP: Life Technologies and Expression Analysis (LTEA) Assay for Thyroid Hormone Responsive (THRSP) using HepaRG (AID 2283536; active = hit-call score of the fitted dose curve at least 0.9, where 1 is the maximum; inactive = score below 0.9). Particulars: mRNA level, 48 h; actives raise or lower the signal. The essentials: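 Differentiated HepaRG cells treated 48 h in serum-free induction medium with 8 half-log concentrations up to 100 uM (0.5% DMSO), duplicates. THRSP mRNA by TaqMan qRT-PCR normalised to ACTB, GAPDH, POLR2A; bidirectional fit versus DMSO.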

Read-out in experiment [5]: Cellular tumor antigen p53 (Homo sapiens) (UniProt P04637)
Description: LTEA_HepaRG_TP53: Life Technologies and Expression Analysis (LTEA) Assay for Tumor Protein P53 (TP53) using HepaRG (AID 2283537; active = hit-call score of the fitted dose curve at least 0.9, where 1 is the maximum; inactive = score below 0.9). Particulars: mRNA level, 48 h; actives raise or lower the signal. Summed up: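 TP53 transcript measured by qRT-PCR, normalized to three housekeeping genes, after 48 h treatment of human HepaRG cultures with chemicals from 100 uM downward in half-log steps (0.5% DMSO vehicle, serum-free induction medium). Up- or down-regulation fitted against DMSO.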

Read-out in experiment [6]: UDP glucuronosyltransferase (UGT1A1), UGT1A1 (gene 54658)
Description: LTEA_HepaRG_UGT1A1: Life Technologies and Expression Analysis (LTEA) Assay for UDP glucuronosyltransferase (UGT1A1) using HepaRG (AID 2283538; active = hit-call score of the fitted dose curve at least 0.9, where 1 is the maximum; inactive = score below 0.9). Conditions: mRNA level, 48 h; actives raise or lower the signal. Summed up:
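Readout is UGT1A1 transcript level by qRT-PCR, normalized to three housekeeping genes, after 48 h chemical treatment of HepaRG cells. Concentrations ran from 100 uM down in half-log steps with 0.5% DMSO, and gain or loss relative to DMSO was fitted.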

Read-out in experiment [7]: X-box binding protein 1 (XBP1), XBP1 (gene 7494)
Description: LTEA_HepaRG_XBP1: Life Technologies and Expression Analysis (LTEA) Assay for X-box binding protein 1 (XBP1) using HepaRG (AID 2283540; active = hit-call score of the fitted dose curve at least 0.9, where 1 is the maximum; inactive = score below 0.9). Particulars: mRNA level, 48 h; actives raise or lower the signal. The essentials: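 Differentiated human HepaRG cells in serum-free induction medium were exposed in duplicate for 48 h to eight half-log concentrations up to 100 uM in 0.5% DMSO. XBP1 mRNA was quantified by qRT-PCR, normalised to ACTB, GAPDH and POLR2A, with bidirectional fitting against DMSO.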

A short description of experiment [8]: LTEA_HepaRG_LDH_cytotoxicity: Cytotoxicity Assessment in the Life Technologies and Expression Analysis (LTEA) Assay (AID 2283563).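 As to AC50: LDH activity released into spent culture medium as a marker of cell death.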 Summed up: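 Differentiated human HepaRG cells, plated 48 h beforehand, were switched to serum-free induction medium and exposed for 48 h to eight half-log concentrations (top 100 uM) in 0.5% DMSO. LDH was measured in spent medium; activity was fitted relative to DMSO vehicle.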

Experiment [9] can be described thus: ATG_XTT_Cytotoxicity: Cytotoxicity Assessment in the Attagene TRANS-FACTORIAL HepG2 Assay (AID 2283584).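 As to AC50: cells exposed to compound for 24 h before reading; active means loss of viability signal versus DMSO baseline.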 The essentials: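 HepG2 human liver cells, transiently transfected with multiple GAL4-UAS reporter units, were dosed and read at 24 h by XTT as cell number. Loss of signal was fitted relative to DMSO negative control baseline.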
Experiment [10] can be described thus: TOX21_p53_BLA_p2_viability: Viability Assessment in the Tox21 HCT-116 p53 Agonism Beta-lactamase Assay, Phase 2 (AID 2283591).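 Also: compound exposure lasted 16 h at 37 °C; actives lower the ATP signal meaning cytotoxicity.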 Summed up: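 HCT116 p53-bla cells, 4000/well, dosed after 5 h plating (217-fold dilution of DMSO stocks) and incubated 16 h at 37C. Viability taken as cellular ATP by CellTiter-Glo luminescence after 30 min RT; signal loss marks cytotoxicity.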

Experiment [11] deals with Cellular tumor antigen p53 (Homo sapiens) (UniProt P04637). Description: TOX21_p53_BLA_p2_ratio: Tox21 HCT-116 p53 Agonism Beta-lactamase Assay, Ratio, Phase 2 (AID 2283592). Summed up: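 HCT116 cells carrying a p53-responsive beta-lactamase reporter were plated, incubated 5 h at 37C, then dosed with compounds in DMSO (217-fold dilution) for 16 h. CCF4-AM substrate was added for 2 h at room temperature; the 460/530 nm emission ratio gave gain-of-signal activity relative to DMSO.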

The nature of experiment [12]: TOX21_p53_BLA_p3_viability: Viability Assessment in the Tox21 HCT-116 p53 Agonism Beta-lactamase Assay, Phase 3 (AID 2283593).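 Also: cells exposed to compound for 16 h before reading.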 Summed up: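 HCT116 cells, 4000/well, dosed 5 h after plating by pin transfer (217-fold dilution from DMSO stock) and incubated 16 h at 37C, 5% CO2. Viability read as ATP luminescence with CellTiter-Glo after 30 min at room temperature.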
Experiment [13] has as its target Cellular tumor antigen p53 (Homo sapiens) (UniProt P04637). Description: TOX21_p53_BLA_p3_ratio: Tox21 HCT-116 p53 Agonism Beta-lactamase Assay, Ratio, Phase 3 (AID 2283596). Summed up: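 HCT116 p53-bla cells (4000/well) given compound in DMSO (217-fold dilution) after 5 h, incubated 16 h at 37C. CCF4-AM substrate 2 h at room temperature; 460/530 nm emission ratio, gain fitted against DMSO.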

Experiment [14] is described as follows: TOX21_p53_BLA_p4_viability: Viability Assessment in the Tox21 HCT-116 p53 Agonism Beta-lactamase Assay, Phase 4 (AID 2283597).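 Also: hits lower the luminescence signal meaning cytotoxicity.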 The essentials:
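HCT116 p53-bla cells (4000/well) rested 5 h at 37C, then received compounds in DMSO (217-fold dilution) for 16 h at 37C, 5% CO2. CellTiter-Glo was added after the CCF4-AM read, and luminescence was read after 30 min at room temperature.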

The target of experiment [15] is Cellular tumor antigen p53 (Homo sapiens) (UniProt P04637). Description: TOX21_p53_BLA_p5_ratio: Tox21 HCT-116 p53 Agonism Beta-lactamase Assay, Ratio, Phase 5 (AID 2283599). The essentials: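 HCT-116 p53-bla cells (4000/well) plated 5 h, dosed with compound (217-fold DMSO dilution) for 16 h at 37 C; CCF4-AM substrate 2 h at room temperature. Activity is the 460/530 nm emission ratio (405 nm excitation), fitted in gain-of-signal direction versus DMSO.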

Experiment [16] can be described thus: TOX21_p53_BLA_p5_viability: Viability Assessment in the Tox21 HCT-116 p53 Agonism Beta-lactamase Assay, Phase 5 (AID 2283600). The essentials:
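Cells were plated at 4000/well, rested 5 h at 37C, then given compounds in DMSO (217-fold dilution) for 16 h at 37C, 5% CO2. Following the CCF4-AM beta-lactamase read, CellTiter-Glo was added and luminescence was read after 30 min at room temperature.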

In experiment [17] the target is Cellular tumor antigen p53 (Homo sapiens) (UniProt P04637). Description: TOX21_p53_BLA_p4_ratio: Tox21 HCT-116 p53 Agonism Beta-lactamase Assay, Ratio, Phase 4 (AID 2283601). The essentials:
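HCT-116 p53 beta-lactamase reporter cells (4000/well) preincubated 5 h, then compound (217-fold dilution of DMSO stock) for 16 h at 37C. CCF4-AM substrate added 2 h at room temperature; 460/530 nm emission ratio fitted upward versus DMSO.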

Experiment [18] in a line: Tanguay_ZF_120hpf_MORT_legacy: (Legacy) Oregon State University Tanguay Lab 120 Hour Post-fertilization zebrafish Assay for Mortality (AID 2283633). The essentials: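 Dechorionated Tropical 5D wild-type zebrafish embryos, one per well from 6 hpf, were statically exposed at 28C in the dark until 120 hpf (0.64% DMSO final). Mortality was scored as present/absent by brightfield microscopy, fitted positively versus DMSO.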

The nature of experiment [19]: Tanguay_ZF_120hpf_YSE_legacy: (Legacy) Oregon State University Tanguay Lab 120 Hour Post-fertilization zebrafish Assay for Yolk Sac Edema (AID 2283634).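 As to AC50: actives raise the incidence of yolk sac edema above the DMSO baseline.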 The essentials: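 Tropical 5D wild-type embryos, dechorionated with pronase at 4 hpf, were exposed singly from 6 hpf to 120 hpf under static, sealed, dark conditions at 28C with 0.64% DMSO final. Yolk sac edema was scored present/absent by brightfield microscopy.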

Several values for one entry are separate records, joined by “and”; a condition that tells them apart may be missing. Identical values can stand only once. Results filed as inconclusive are left out. Some compounds were tested as several samples or in several runs, with calls that do not always agree. Activity calls are given as the source filed them. The calls were made as follows, unless noted: active = hit-call score of the fitted dose curve at least 0.9, where 1 is the maximum; inconclusive = response in the unintended direction; inactive = score below 0.9.

Sequence of Cellular tumor antigen p53 (Homo sapiens) (P04637 whole entry, looked up): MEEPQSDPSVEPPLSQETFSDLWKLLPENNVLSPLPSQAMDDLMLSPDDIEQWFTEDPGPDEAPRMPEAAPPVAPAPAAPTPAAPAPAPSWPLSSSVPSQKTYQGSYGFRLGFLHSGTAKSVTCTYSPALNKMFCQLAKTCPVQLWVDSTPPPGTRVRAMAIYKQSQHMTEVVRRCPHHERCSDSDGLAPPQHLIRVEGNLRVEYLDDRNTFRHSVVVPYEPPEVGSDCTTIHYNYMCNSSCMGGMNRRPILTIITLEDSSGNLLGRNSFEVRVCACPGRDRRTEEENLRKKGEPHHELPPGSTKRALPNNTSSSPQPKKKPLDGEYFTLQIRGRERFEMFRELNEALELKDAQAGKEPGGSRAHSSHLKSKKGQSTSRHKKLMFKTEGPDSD

For orientation: AC50 means the concentration giving half of the maximal activity seen. On to `O=S1OCC2C(CO1)C1(Cl)C(Cl)=C(Cl)C2(Cl)C1(Cl)Cl` (configuration not stated), for which the AC50 in [1] is 72.1 µM (active); in [4], 41.7 µM (active); in experiment [5], 70.2 µM (active); in experiment [8], 94 µM (active); in experiment [10] it was 46.1 µM (active) and 81.5 µM (active); in [11], 73.9 µM (active) and 86.2 µM (active). For the same compound, the AC50 in [12] is 54.1 µM (active); in experiment [14], 70.9 µM (active) and 85.8 µM (active); in [15], 87.3 µM (active) and 73.3 µM (active); in experiment [16] it was 75.3 µM (active) and 70.2 µM (active); in [17] it was 69.2 µM (active) and 74.9 µM (active). In addition, the result in [2], in experiment [3], in [6], in experiment [7], in experiment [9] and in experiment [12] was inactive. The result in experiment [13], in [18] and in experiment [19] was inactive.

Consider `OCCOc1ccccc1`, for which the compound was called inactive in experiment [1], in [2], in [3], in [4], in [5] and in experiment [6]. Further, the result in [7], in experiment [8], in [10], in [11], in experiment [12] and in [13] was inactive. The compound was called inactive in experiment [14], in [15], in [16], in [17], in experiment [18] and in [19].

On to `O=C(O)CCCOc1ccc(Cl)cc1Cl`, for which the compound was classed as inactive in experiment [1], in experiment [2], in [3], in experiment [4], in experiment [5] and in experiment [7]. For the same compound, the outcome in experiment [8], in experiment [9], in experiment [10], in experiment [11], in experiment [12] and in [13] was inactive. The outcome in experiment [14], in [15], in experiment [16], in [17] and in [18] was inactive. For the same compound, the AC50 in [6] is 34.5 µM (active); in [19], 42.6 µM (active).

For `ClC1C(Cl)C(Cl)C(Cl)C(Cl)C1Cl` (configuration not stated), the call in experiment [1], in [2], in experiment [3], in experiment [4], in [5] and in [7] was inactive. For the same compound, the outcome in experiment [8], in [9], in [10], in [11], in experiment [12] and in experiment [13] was inactive. In addition, the compound was classed as inactive in experiment [14], in [15], in experiment [16], in experiment [17], in [18] and in [19]. Also, the AC50 is 780 nM (active) and 3.95 µM (active) in [6]; 72.6 µM (active) in experiment [14]; 86.7 µM (active) in [15].

For `CC(C)(C)C(O)/C(=C\c1ccc(Cl)cc1Cl)n1cncn1` (configuration not stated), the compound was classed as inactive in [1], in experiment [3], in [4], in experiment [5], in [7] and in experiment [10]. Further, the outcome in experiment [11], in experiment [12], in [13], in experiment [15], in [16] and in experiment [17] was inactive. Further, the compound was classed as inactive in experiment [18]. Further, the AC50 is 69.2 µM (active) in [2]; 69.2 µM (active) in [6]; 72.9 µM (active) in experiment [8]; 56.3 µM (active) in experiment [9]; 51.8 µM (active) in [14]; 34.4 µM (active) in experiment [19].
